In the library only some 1.3% were active in any assay of this set; here they are far more common.
PREPL inh: human PREPL enzyme inhibition; recombinant PREPL, fluorescence polarization activity-based probe; AID 2751; hit rate 0.68% among 320,000; inhibition, % at 5.96 µM; Q4J6C6
Fam108B inh: counter-screen for RBBP9 inhibitors: inhibitors of mouse Fam108B; inhibition, % at 9.51 µM; AID 1947; hit rate 0.33% among 300,000; recombinant Fam108B, FP-Rh probe fluorescence polarization;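 active = inhibition above the screen mean inhibition plus 3 SD, computed separately per campaign, cut at about 18% in these data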;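 also: inhibitors lower polarization as less probe binds the enzyme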
LYPLA2 inh: blocks human lysophospholipase 2, a PME1 counter-screen; O95372; recombinant LYPLA2, FP-Rh probe fluorescence polarization; inhibition, % at 5.9 µM; hit rate 0.38% among 320,000;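 active = inhibition above the screen-wide mean plus 3 SD, limit set per campaign, cut at about 26% in these data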
Target sequence (O95372 whole entry, looked up): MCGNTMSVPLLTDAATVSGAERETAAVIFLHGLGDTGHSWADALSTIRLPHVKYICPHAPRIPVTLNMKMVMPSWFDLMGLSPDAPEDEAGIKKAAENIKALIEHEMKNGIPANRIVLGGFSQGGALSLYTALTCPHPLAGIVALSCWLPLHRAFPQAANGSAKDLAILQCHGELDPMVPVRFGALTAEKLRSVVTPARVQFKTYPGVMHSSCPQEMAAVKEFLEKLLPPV
LYPLA1 counter: LYPLA1 (human) inhibition in PME1 counter-screen; O75608; recombinant LYPLA1, FP-Rh probe fluorescence polarization; inhibition, % at 5.9 µM; hit rate 0.16% among 320,000;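 active = inhibition above the mean of all tested compounds plus 3 SD, set per campaign, cut at about 14% in these data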;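 also: inhibitors block serine hydrolase probe labeling of LYPLA1 so polarization falls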
Target sequence (O75608 whole entry, looked up): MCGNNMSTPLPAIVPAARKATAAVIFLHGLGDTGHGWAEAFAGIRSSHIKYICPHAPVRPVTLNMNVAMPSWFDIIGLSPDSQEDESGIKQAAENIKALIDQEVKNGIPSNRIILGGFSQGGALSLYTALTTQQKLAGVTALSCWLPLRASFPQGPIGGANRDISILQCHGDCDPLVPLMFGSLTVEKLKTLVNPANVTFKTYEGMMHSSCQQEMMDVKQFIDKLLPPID
PME-1 primary: blocks human protein phosphatase methylesterase 1. recombinant PME-1, FP-Rh probe fluorescence polarization. AID 2130. inhibition, % at 5.9 µM. hit rate 0.53% among 320,000;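 active = inhibition above the campaign mean of all compounds plus 3 SD, cut at about 26% in these data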;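 also: competitive labeling of PME-1 active site by serine hydrolase directed probe; inhibitors block probe labeling so polarization falls and inhibition rises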
Fam108b inh conf: Fam108b (mouse) hydrolase inhibition, confirmation assay. shares compounds with Fam108B inh. hit rate 44% among 930. inhibition, % at 9.51 µM. recombinant Fam108b, FP-Rh probe fluorescence polarization;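 active = inhibition above a limit from the primary screen, the mean over all compounds plus 3 SD, cut at about 19% in these data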;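 also: inhibitors free the probe so polarization falls as inhibition rises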
Fam108b inh: inhibits mouse Fam108b in gel-based ABPP | inhibition, % at 20 µM | recombinant Fam108b, fluorophosphonate probe | hit rate 44% among 260 | shares compounds with Fam108B inh; in the data active = inhibition above about 40%
LYPLA1 confirm: LYPLA1 (human) inhibition, confirmation counter-screen. AID 2233. shares compounds with LYPLA1 counter. hit rate 69% among 480. recombinant LYPLA1, FP-Rh probe fluorescence polarization. inhibition, % at 5.9 µM;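 active = mean inhibition across replicates above the hit cutoff set in the primary screen, cut at about 15% in these data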;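 also: loss of FP-Rh probe labeling of LYPLA1 seen as lower polarization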
LYPLA2 confirm: counter-screen for PME1 inhibitors: confirmation of human LYPLA2 inhibitors; shares compounds with LYPLA2 inh; AID 2232; inhibition, % at 5.9 µM; hit rate 72% among 1,100; recombinant LYPLA2, FP-Rh probe fluorescence polarization;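 active = mean inhibition across replicates above the hit cutoff set in the primary screen, cut at about 26% in these data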;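 also: blocked labeling of the enzyme by serine hydrolase FP-Rh probe lowers polarization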
PREPL inh cf: confirmation of human PREPL enzyme inhibitors; shares compounds with PREPL inh; hit rate 67% among 2,000; AID 2803; recombinant PREPL, fluorescence polarization activity probe; inhibition, % at 5.96 µM
A number is an active result. Rule as the data show it, unless noted: active = inhibition above about 43%; inactive = the rest.

How did Nc1n[nH]c(C2CC2)c1N=Nc1ccc(Cl)cc1 do in these assays?
PREPL inh: inactive; Fam108B inh: inactive; LYPLA2 inh: inactive; LYPLA1 counter: inactive; PME-1 primary: inactive

Results for CCOc1ccc(NC(=O)CN(C)C(=O)c2cc3c(s2)CCCCC3)cc1OCC ?
PREPL inh: inactive; Fam108B inh: inactive; LYPLA2 inh: inactive; LYPLA1 counter: inactive; PME-1 primary: inactive

Results for Nc1cc2nsnc2cc1Br ?
PREPL inh: 46.0; Fam108B inh: 71.2; LYPLA2 inh: 86.7; LYPLA1 counter: 75.7; PME-1 primary: 46.6; Fam108b inh conf: 62.3; Fam108b inh: 50.0; LYPLA1 confirm: 72.5; PREPL inh cf: inactive

Results for O=C(COC(=O)c1nn(CCO)c(=O)c2ccccc12)Nc1ccc(Cl)c(Cl)c1 ?
PREPL inh: inactive

Results for Oc1ccc(/C=N/Nc2ccnc3cc(Cl)ccc23)cc1O ?
PREPL inh: 54.5; Fam108B inh: 54.6; LYPLA2 inh: inactive; LYPLA1 counter: inactive; PME-1 primary: 42.1; Fam108b inh conf: 34.5; PREPL inh cf: inactive

What do the screens show for `CCN(CC)C(=O)CSc1nc2ccccc2c(=O)n1-c1cccc(OC)c1`?
PREPL inh: inactive; Fam108B inh: inactive; LYPLA2 inh: inactive; LYPLA1 counter: inactive; PME-1 primary: inactive

How did Cc1c(O)ccc(/C=N/Nc2nc(-c3cccnc3)nc3ccccc23)c1O do in these assays?
PREPL inh: 72.3; Fam108B inh: 38.6; LYPLA2 inh: inactive; LYPLA1 counter: inactive; PME-1 primary: 39.8; Fam108b inh conf: active; PREPL inh cf: 72.3

What do the screens show for `CC1(C)C2CCC1(CS(=O)(=O)N1CCC(C(=O)O)CC1)C(=O)C2` (stereo not drawn)?
PREPL inh: inactive; Fam108B inh: inactive; LYPLA2 inh: inactive; LYPLA1 counter: inactive; PME-1 primary: inactive

Results for COc1cc2nc(Nc3ccc(C)c(Cl)c3)nc(N)c2cc1OC ?
PREPL inh: 72.5; Fam108B inh: 22.8; LYPLA2 inh: inactive; LYPLA1 counter: inactive; PME-1 primary: 34.8; Fam108b inh conf: inactive; PREPL inh cf: 66.2

Results for O=C(COc1ccccc1C(=O)N/N=C\c1ccc(O)c(O)c1)N/N=C/c1ccc(O)c(O)c1 ?
PREPL inh: 82.7; Fam108B inh: 34.7; LYPLA2 inh: inactive; LYPLA1 counter: inactive; PME-1 primary: 34.8; Fam108b inh conf: inactive; PREPL inh cf: inactive

Results for COC(=O)c1c(Cl)c2n3ccccc3c(C)c(-c3ccccc3)c-2c1C(=O)OC ?
PREPL inh: 49.2; Fam108B inh: 19.2; LYPLA2 inh: inactive; LYPLA1 counter: 15.7; PME-1 primary: inactive; Fam108b inh conf: inactive; LYPLA1 confirm: inactive; PREPL inh cf: inactive

What do the screens show for `Cc1ccsc1/C=C1/C(=O)NN(c2ccccc2)C1=O`?
PREPL inh: inactive; Fam108B inh: inactive; LYPLA2 inh: inactive; LYPLA1 counter: inactive; PME-1 primary: inactive

Results for Cc1cc2c(N)cccc2nn1 ?
PREPL inh: 68.2; Fam108B inh: 25.0; LYPLA2 inh: 52.1; LYPLA1 counter: 46.8; PME-1 primary: 57.9; Fam108b inh conf: inactive; LYPLA1 confirm: inactive; LYPLA2 confirm: 45.7; PREPL inh cf: inactive

How did Nc1cc(C(=O)N2CCCC2)cc(C(=O)N2CCCC2)c1 do in these assays?
PREPL inh: inactive; Fam108B inh: inactive; LYPLA2 inh: inactive; LYPLA1 counter: inactive; PME-1 primary: inactive

Results for CCC(CNc1cc(OC)cc2cccnc12)NC1CCCCC1 (stereo not drawn) ?
PREPL inh: 54.3; Fam108B inh: 29.6; LYPLA2 inh: 29.7; LYPLA1 counter: 22.5; PME-1 primary: 37.6; Fam108b inh conf: inactive; LYPLA1 confirm: inactive; LYPLA2 confirm: 43.4; PREPL inh cf: 44.0

How did CN1C(=O)NC(c2ccccc2[N+](=O)[O-])C2=C1CCCC2=O (stereo not drawn) do in these assays?
PREPL inh: 77.0; Fam108B inh: 67.8; LYPLA2 inh: 94.1; LYPLA1 counter: 72.7; PME-1 primary: 84.3; Fam108b inh conf: 24.0; LYPLA1 confirm: 28.2; LYPLA2 confirm: 73.8; PREPL inh cf: inactive

Results for C=C1c2cccc(O)c2C(O)=C2C(=O)[C@]3(O)C(O)=C(C(N)=O)C(=O)[C@@H](N(C)C)[C@@H]3[C@@H](O)[C@H]12 ?
PREPL inh: 79.6; Fam108B inh: 25.9; LYPLA2 inh: inactive; LYPLA1 counter: inactive; PME-1 primary: inactive; Fam108b inh conf: inactive; PREPL inh cf: inactive

Results for CCSc1ccc2c(c1)N(CCCN1CCN(C)CC1)c1ccccc1S2 ?
PREPL inh: inactive; Fam108B inh: inactive; LYPLA2 inh: inactive; LYPLA1 counter: inactive; PME-1 primary: inactive

Results for CN(C)c1cc(-c2ccc(Cl)c(Cl)c2)oc(=O)c1Cl ?
PREPL inh: inactive; Fam108B inh: inactive; LYPLA2 inh: inactive; LYPLA1 counter: inactive; PME-1 primary: inactive

What do the screens show for `O=C(NCCc1c[nH]c2ccccc12)OCCCCOC(=O)NCCc1c[nH]c2ccccc12`?
PREPL inh: 61.3; Fam108B inh: 23.1; LYPLA2 inh: inactive; LYPLA1 counter: inactive; PME-1 primary: inactive; Fam108b inh conf: inactive; PREPL inh cf: inactive

What do the screens show for `CC(=O)c1ccc(OCCOc2ccc([N+](=O)[O-])cc2)cc1`?
PREPL inh: inactive; Fam108B inh: inactive; LYPLA2 inh: inactive; LYPLA1 counter: inactive; PME-1 primary: inactive

What do the screens show for `NNC(=O)c1oc2nc(-c3cccs3)cc(-c3ccco3)c2c1N`?
PREPL inh: 61.8; Fam108B inh: 24.5; LYPLA2 inh: inactive; LYPLA1 counter: inactive; PME-1 primary: inactive; Fam108b inh conf: 23.7; PREPL inh cf: 65.1

What do the screens show for `COc1ccc(S(=O)(=O)N2CCOCC2)cc1NC(=O)CCc1cc(OC)c(OC)c(OC)c1`?
PREPL inh: inactive; LYPLA2 inh: inactive; LYPLA1 counter: inactive; PME-1 primary: inactive

What do the screens show for `Oc1ccc(/C=N/Nc2nc(-c3cccnc3)nc3ccccc23)c(O)c1`?
PREPL inh: 57.7; Fam108B inh: 51.9; LYPLA2 inh: inactive; LYPLA1 counter: inactive; PME-1 primary: 52.3; Fam108b inh conf: inactive; PREPL inh cf: inactive
